SMN2 splice up: enhancers of SMN2 splice variant expression; Potency, µM (doses to about 46.1 µM), most hits filed as activators; HEK293 SMN2-luciferase splicing reporter, luminescence, 30-36 h; 2.8% of 210,000 active; note: nearly all actives have a fitted effect of over 55% in size
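qHTS luciferase splicing reporter: luminescence rises when SMN2 exon 7 is included in transfected HEK293 cells. Compound exposure lasted 30-36 h at 37C, with 4.5 mM final sodium butyrate as control, followed by a ONE-Glo read.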
FLuc modulator: firefly luciferase modulation, counter-screen for miR-21 project; P08659; AID 588342; Potency, µM (doses to about 57.5 µM), actives largely listed as inhibitors; purified FLuc, Km substrates, luminescence inhibition; 6.9% of 360,000 active; note: nearly all actives have a fitted effect of over 55% in size
Target sequence (P08659 whole entry, looked up): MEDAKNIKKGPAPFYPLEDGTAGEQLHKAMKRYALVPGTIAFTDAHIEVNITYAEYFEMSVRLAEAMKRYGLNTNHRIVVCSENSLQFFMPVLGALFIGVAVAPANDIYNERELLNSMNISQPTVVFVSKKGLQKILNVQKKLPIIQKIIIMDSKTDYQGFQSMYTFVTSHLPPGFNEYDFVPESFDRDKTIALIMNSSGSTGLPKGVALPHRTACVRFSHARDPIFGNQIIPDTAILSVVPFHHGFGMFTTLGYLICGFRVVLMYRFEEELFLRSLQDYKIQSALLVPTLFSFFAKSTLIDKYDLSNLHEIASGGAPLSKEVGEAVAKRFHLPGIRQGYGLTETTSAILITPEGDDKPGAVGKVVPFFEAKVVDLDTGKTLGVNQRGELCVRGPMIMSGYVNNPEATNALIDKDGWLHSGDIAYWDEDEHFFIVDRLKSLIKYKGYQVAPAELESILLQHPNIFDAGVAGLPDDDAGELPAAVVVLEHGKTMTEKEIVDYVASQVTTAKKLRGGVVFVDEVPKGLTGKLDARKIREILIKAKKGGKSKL
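Purified P. pyralis luciferase, 10 nM final, with Km-level 10 uM D-luciferin and 10 uM ATP in 50 mM Tris acetate pH 7.5, 10 mM Mg acetate, 0.01% Tween-20, 0.05% BSA; 6-point qHTS titration about 60 µM downward; luminescence read.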
NPC1 promoter act: NPC1 promoter activation; Huh7 NPC1 promoter luciferase reporter, 24 h; Potency, µM (top dose mostly 9.22 µM), hits mostly activators; 2.4% of 320,000 active; AID 485313; note: nearly all actives have a fitted effect of over 60% in size
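Luciferase expression driven by the NPC1 promoter was measured in stably transfected Huh7 cells after a 24 h compound incubation, using a luciferase reagent and a luminescence read.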
ELG1 genotox: genotoxicity induction in ELG1-luciferase HEK293T cells | HEK293T ELG1-luciferase reporter, luminescence, 16 h | 1.3% of 330,000 active | Potency, µM (doses to about 46 µM), actives largely listed as activators; note: nearly all actives have a fitted effect of over 60% in size
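After overnight (16 hr) compound treatment at 37 °C, ELG1-luciferase HEK293T cells were lysed with ONE-Glo; luminescence quantified 30 min later at room temperature.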
ELG1 repair inh: blocks ELG1-dependent DNA repair in HEK293T cells | HEK293T ELG1-luciferase reporter, luminescence, 16 h; DNA damage induced by 5-fluorouridine | 2.3% of 330,000 active | Potency, µM (titrated, usually from 46.1 µM), usual class: inhibitors; note: nearly all actives have a fitted effect of over 55% in size
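Luminescence from the luciferase reporter, measured 30 min after ONE-Glo reagent at room temperature, was the read-out. Beforehand, 2,000 cells per well were exposed for 16 hr at 37 °C to 5-fluorouridine together with compound or vehicle.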
Rab9 promoter act: activates the Rab9 promoter; 2.8% of 320,000 active; Potency, µM (highest dose often 9.22 µM), actives largely listed as activators; Huh7 Rab9 promoter-luciferase reporter, luminescence, 24 h; AID 485297; note: nearly all actives have a fitted effect of over 60% in size
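Quantitative HTS format; Huh7 Rab9-luciferase reporter cells (1500/well) receive compound 2 h post-plating, incubate 24 h at 37 °C, then get luciferase reagent for 10 min before luminescence reading.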
A number is an active result; 0 = inactive; ? = inconclusive; - = not tested or not shown. Hits are enriched below; roughly 9.2% of the tested compounds scored in any of these assays. Calls come from the whole dose curve; as a rule, active = well fitted curve in the direction sought with a large enough effect; inconclusive = small, poorly fitted or top-dose-only effect, or another doubt; inactive = no such curve, though single readings can be large; an effect the other way counts as inactive or inconclusive.

SMILES | SMN2 splice up | FLuc modulator | NPC1 promoter act | ELG1 genotox | ELG1 repair inh | Rab9 promoter act
Fc1ccccc1-c1ccc(/C=N/Nc2nc3ccccc3[nH]2)o1 | 22µM | 0.27µM | ? | ? | ? | 3.5µM
COc1ccc(OC)c(NC(=O)c2cc3n(n2)C(C(F)(F)F)CC(c2ccc4c(c2)OCO4)N3)c1 (stereo not drawn) | 0 | 0 | 0 | 0 | 0 | 0
Cc1cccc(NC(=O)c2c(O)c3ccccc3[nH]c2=O)c1 | - | ? | 1.58µM | ? | ? | 0.708µM
COc1cccc(S(=O)(=O)NCc2ccc(C(=O)Nc3cccc(Cl)c3)cc2)c1 | 0 | 0 | 0 | 0 | 18.4µM | 0
Cc1ccc(S(=O)(=O)N2CCN(C(=O)c3ccc(Br)o3)CC2)c(C)c1 | - | 0 | 0 | 0 | 0 | 0
COc1cc(C(=S)N2CCOCC2)cc(Br)c1OS(=O)(=O)c1ccccc1 | - | 0 | 0 | 0 | 16µM | 0
CN(C)CCN1C(=O)c2ccccc2N(C)c2ccccc21 | 0 | - | - | - | - | -
Cc1ccc(C)c(Nc2nc(N)c3ccccc3n2)c1 | 14.1µM | 4.78µM | 2.51µM | ? | ? | 2.51µM
COC(=O)c1c(NC(=O)c2ccoc2C)sc2c1CCC2 | 0 | 0 | 0 | 0 | 0 | 0
O=C(NCCOc1ccccc1)C(=O)c1c[nH]c2ccccc12 | - | 27µM | 0 | 0 | ? | 0
CCn1c(SCc2ccc(C#N)cc2)nnc1-c1ccc(S(=O)(=O)N2CCCCC2)cc1 | 0 | 0 | 0 | 0 | 10µM | 0
Cc1cc(NCc2ccccn2)n2ncc(-c3ccccc3)c2n1 | - | 4.3µM | 0.5µM | ? | ? | ?
O=C(Nc1ccc(-c2noc(CCc3ccccc3)n2)cc1)c1ccco1 | 2.8µM | 4.3µM | 1.3µM | ? | ? | 1.1µM
Nn1nnc2ccccc21 | 0 | 0 | 0 | 0 | 0 | 0
Cc1ccc(CNC(=O)C2CSC3(C)CCC(=O)N23)cc1 (stereo not drawn) | - | - | - | 0 | 0 | -
CCOC(=O)c1cc(NC(=O)c2ccoc2C)cc(C(=O)OCC)c1 | 0 | ? | 0 | 0 | 9.2µM | 0
Cc1cccc(Nc2nc(-c3ccncc3)cs2)c1 | 0 | 17µM | 0 | 0 | ? | ?
CCOC(=O)C1=C(COC(=O)c2cccc(N(C)C)c2)NC(=O)NC1C (stereo not drawn) | - | 24µM | ? | ? | ? | 2.8µM
CCCOc1ccc(-c2cn3ccccc3n2)cc1[N+](=O)[O-] | 1.6µM | 1.7µM | 3.2µM | ? | ? | 2.2µM
c1ccc2c(c1)oc1c(NCCCN3CCOCC3)ncnc12 | 0 | 0 | 0 | 0 | 0 | 0
COc1ccc(C(=O)/C=C/c2ccc3c(c2)OCCO3)cc1 | - | 1.7µM | 0 | 0 | ? | ?
CN(C(=O)c1ccc2c(Cl)c3c(nc2c1)CCC3)c1ccccc1 | - | 21.3µM | ? | ? | ? | ?
COc1ccccc1CNC(=O)CCc1c(C)c2cc3c(C)coc3cc2oc1=O | 0 | 0 | - | - | - | -
O=C(Nc1ccc(N=Nc2ccccc2)cc1)c1ccc(Cl)cc1Cl | 0 | 0 | 0 | 0 | 0 | 0
O=C(NNC(=S)Nc1ccccc1Cl)c1ccccc1Br | - | 11µM | 2.8µM | 3.7µM | ? | 4µM
SMILES | SMN2 splice up | FLuc modulator | NPC1 promoter act | ELG1 genotox | ELG1 repair inh | Rab9 promoter act
O=C(Nc1ccc(N2CCOCC2)c(Cl)c1)c1cccc(F)c1 | 10µM | 4.3µM | 1.1µM | 2.3µM | ? | 1.6µM
Oc1[nH]c2ccc(Br)cc2c1N=NC(=S)Nc1ccc(F)cc1 | - | 0 | 0 | 0 | ? | 0
COCc1nnc(NC(=O)c2cc3ccccc3o2)s1 | - | 19µM | ? | ? | ? | ?
O=C(NN=C1C2CC3CC(C2)CC1C3)c1cccs1 | 0 | 0 | 0 | ? | ? | 0
COc1cc(/C=C/c2nnc3c4ccccc4ncn23)cc(OC)c1OC | - | ? | 0 | 0 | 6.5µM | 0
O=C(Nc1ccc(CN2CCOCC2)cc1)c1cccs1 | 13µM | 12µM | ? | ? | ? | 3.2µM
CC(C)(CO)[C@H](O)C(=O)NCCCO | 0 | - | - | - | - | -
CCCOc1cccc(C(=O)Nc2cccnc2)c1 | 0 | ? | 0 | 0 | 0 | 0
Cc1ccc(-n2c(C)c([N+](=O)[O-])c3ccc(O)c(CN(C)C)c32)cc1 | 0 | 0 | 0 | 0 | ? | 0
Cc1cccc(N2CCN(C(=O)c3ccc4nc(N5CCC(C)CC5)sc4c3)CC2)c1C | 0 | ? | - | - | - | -
CCCCCOc1ccc(/C=C/C(=O)Nc2sc3c(c2C(=O)OCC)CCC3)cc1OC | 0 | 0 | - | - | - | -
COc1cccc(CNC(=O)C2CCCCN2S(=O)(=O)c2ccc(F)cc2)c1 (stereo not drawn) | - | 0 | - | - | - | -
O=C(Nc1ccc(-c2n[nH]c(=S)o2)cc1)c1ccccc1Br | - | 15.1µM | 0 | 0 | 0 | 0

Source: PubChem BioAssay
